# Assay outcomes from PubChem.
# Compounds with a hit are over-represented: about 3.3% of the library has one in this group of screens.
# TLR4 MyD88 comp: blocks binding of human TLR4 to MyD88. O00206+Q99836. HeLa CL3-4 TLR4/MyD88 BLA complementation, FRET ratio. inhibition, % at 8.4 µM. 0.18% of 200,000 active. AID 861; in the data active = inhibition above about 25%;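 note: 0% = vehicle and 100% = reference inhibitor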
# NOD2-RIPK2 inh: blocks binding of human NOD2 to RIPK2; O43353; CHO BLA complementation NOD2-RIPK2, CCF4 ratio; inhibition, % at 4.98 µM; 0.38% of 360,000 active; AID 624267; in the data active = inhibition above about 21%;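 note: 0% = vehicle only and 100% = reference blocker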
# PRMT1 FP inh: PRMT1 (human) inhibition, primary screen. recombinant PRMT1, activity-based probe fluorescence polarization. 1.3% of 370,000 active. Q99873. inhibition, % at 2.79 µM;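 active = inhibition above about 21% made by adding two undisclosed values, limit read from the data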
# ABHD5-PLIN5 inh: blocks binding of human ABHD5 to perilipin-5; Split G. princeps luciferase complementation, luminescence, 4 h; inhibition, % at 4 µM; 0.78% of 360,000 active; AID 602281;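 active = inhibition above the mean inhibition across every tested compound plus 3 SD, cut at about 22% in these data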;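 note: 0% = DMSO only wells and the 100% control is not disclosed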
# rCAG RNA binder: binds r(CAG) RNA repeats; r(CAG) RNA repeat, TO-PRO-1 dye displacement fluorescence; inhibition, % at 3 µM; 1.3% of 370,000 active;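 active = inhibition above the plate cutoff, the mean of all test compounds on that plate plus 3 SD, cut at about 35% in these data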;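 note: 0% = DMSO alone and 100% = 100 µM mitoxantrone as full dye displacement; higher means more dye released from RNA so lower well fluorescence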
# TLR9-MyD88 block: blocks human TLR9 binding to MyD88; Q9NR96+Q99836; CHO BLA complementation TLR9-MyD88, CCF4 FRET ratio; inhibition, % at 4.98 µM; 0.21% of 340,000 active;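 active = inhibition above the mean over all tested compounds plus 3 SD, cut at about 21% in these data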;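 note: 0% = DMSO only wells and 100% = clavulanate BLA inhibitor control wells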
# PRMT1 confirm: PRMT1 (human) inhibition, FP confirmation; shares compounds with PRMT1 FP inh; recombinant His-PRMT1, activity-based probe fluorescence polarization; inhibition, % at 2.79 µM; 42% of 3,300 active;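 active = mean inhibition across replicates above the hit cutoff derived for the earlier primary screen, cut at about 22% in these data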
# * = called active by the depositor; nt = no result shown; ! = repeats disagree.
SMILES,TLR4 MyD88 comp,NOD2-RIPK2 inh,PRMT1 FP inh,ABHD5-PLIN5 inh,rCAG RNA binder,TLR9-MyD88 block,PRMT1 confirm
O=C(CN1C(=O)[C@@H](Cc2ccc(O)cc2)N=C(c2ccccc2)c2ccccc21)NC1CCCCC1,nt,nt,-1,nt,4,nt,nt
Cc1nn(CCC#N)c2c1P(=S)(N1CCCC1)OC(c1ccc(F)cc1)=N2 (centres undefined),-3,5,77*,-3,1,5,44*
Cc1cc(N2CCNC[C@H]2C)ccc1N1CC[C@H](O)C1,nt,nt,41*,nt,4,nt,-2
CC[C@@H](CO)NC(=O)[C@@H]1C=C2c3cccc4[nH]cc(c34)C[C@H]2N(C)C1,nt,0,30*,-1,5,1,19
Fc1cccc(-c2ccc3c(c2)CN(c2cccc(Cl)c2)Cc2cnnn2-3)c1,nt,-17,2,11,8,nt,nt
Fc1ccc2nc(-c3ccc(CN4CCC(n5nnc6ccccc65)CC4)cc3)c(-c3ccccc3)nc2c1,nt,nt,-5,nt,11,nt,nt
O=C(NCCN1CCC2(CC1)C(=O)NCN2c1ccccc1)c1ccc2ccccc2c1,nt,nt,1,nt,2,nt,nt
CC(O)C1C=CC=CC(=O)OC2CC3OC4C5OC5(C)C(O)CC4(COC(=O)C(O)C(C)CCO1)C2(C)C31CO1 (centres undefined),nt,7,-1,8,2,1,nt
O=P(Nc1ccccc1)(Oc1ccccc1)Oc1ccccc1,nt,-3,82*,-7,-7,1,2
C=CCOC(=O)C1C(C(=O)O)C2(Cl)C(Cl)=C(Cl)C1(Cl)C2(Cl)Cl (centres undefined),nt,-11,64*,-11,14,4,6
CN1C(=O)C(=Cc2cn(CC(=O)N3CCCCC3)c3ccccc23)C(=O)N(C)C1=O,nt,-5,nt,18,nt,6,nt
CN1CC[C@@H]2CN[C@H](c3ccccc3)C[C@@H]21,nt,nt,3,nt,4,nt,nt
CSc1ncc(/C=C2/C(=O)NC(=O)N(C3CCCCC3)C2=O)cn1,-9,18,26*,-24,16,-2,19
COc1ccc(OC(=O)N(C)C[C@H]2OCc3cnnn3CCCC(=O)N([C@@H](C)CO)C[C@@H]2C)cc1,nt,nt,-7,nt,0,nt,nt
CN(C)c1ccc2c(c1)N=C(c1ccco1)OP2(=S)N1CCOCC1 (centres undefined),3,-6,26*,-5,2,5,50*
CCCCN1CCN(C(=O)COc2cc(=O)n(C)c3ccccc23)CC1,nt,nt,-1,nt,1,nt,nt
CCCCCCCCc1ccc(O)cc1,nt,-7,-2,-19,2,-8,nt
CC[C@@H](CO)NC(=O)[C@@H]1C=C2c3cccc4c3c(cn4C)C[C@H]2N(C)C1,0,-7,47*!,-7,3,-1,6
O=C(O)CCl,nt,nt,2,nt,2,nt,nt
O=C1NC(=O)C(=Cc2ccc(-c3ccc(Cl)cc3)o2)C(=O)N1,nt,-5,nt,13,nt,3,nt
CC/C(=N\NC(=S)Nc1ccccc1)c1c(O)[nH]c(=O)[nH]c1=O,nt,-2,45*,-11,10,-1,46*
Cc1cc(N2CCCCC2)ccc1C=C1C(=O)N(C)C(=S)N(C)C1=O,8,-1,29*,-12,11,-12,22*
O=c1[nH]c(=O)n(C2CCCCC2)c(O)c1C1NCCc2ccccc21 (centres undefined),2,-6,28*,-2,9,0,2
NC(=O)CSP(=O)(c1ccccc1)c1ccccc1,-2,-4,38*,-42,0,1,65*
COP(=S)(OC)SCn1nnc2ccccc2c1=O,nt,0,89*,-10,0,-10,74*
CCOC(=O)c1c(/N=C/c2c(O)n(-c3ccccc3F)c(=S)[nH]c2=O)sc2c1CCCC2,-11,-6,42*,-18,12,8,15
CCOC(=O)c1c(/N=C/c2c(O)n(-c3ccc(F)cc3)c(=S)[nH]c2=O)sc2c1CCCC2,8,3,27*,-7,10,-2,-8
